# From the supplement of paper PMC4466140
# Key:
# Assay in all cases: SPOT peptide array binding signal intensity (averaged, normalized) (arbitrary units (background-subtracted, floor 0; scale differs between SH3 domains)); higher = stronger binding of the SH3 domain to the peptide
# [1] = target: AgAbp1
# How it was run: (§1)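 GST-fused SH3 domains from four yeast species were expressed in E. coli BL21(DE3), purified on glutathione Sepharose and incubated at 10 μg/ml overnight at 4°C in TBS-based blocking buffer on cellulose membranes carrying synthetic 15-mer peptides, with cysteines replaced by serines. Bound protein was detected with anti-GST antibody, an HRP anti-mouse secondary and luminol, then imaged and quantified with Genespotter. Binding signal is the normalized, background-subtracted spot intensity averaged over replicates, in arbitrary units that differ between domains.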
# [2] = target: AgBbc1
# How it was run: as §1
# [3] = target: AgBem1-D1
# How it was run: as §1
# [4] = target: AgBzz1-D1
# How it was run: as §1
# [5] = target: AgBzz1-D2
# How it was run: as §1
# [6] = target: AgCyk3
# How it was run: as §1
# [7] = target: AgFus1
# How it was run: as §1
# [8] = target: AgHof1
# How it was run: as §1
# [9] = target: AgHse1
# How it was run: as §1
# [10] = target: AgLsb1
# How it was run: as §1
# [11] = target: AgLsb4
# How it was run: as §1
# [12] = target: AgMyo5
# How it was run: as §1
# [13] = target: AgNbp2
# How it was run: as §1
# [14] = target: AgRvs167
# How it was run: as §1
# [15] = target: AgSho1
# How it was run: as §1
# [16] = target: AgSla1-D1-D2
# How it was run: as §1
# [17] = target: AgSla1-D3
# How it was run: as §1
# [18] = target: CaAbp1-D1
# How it was run: as §1
# [19] = target: CaAbp1-D2
# How it was run: as §1
# [20] = target: CaBbc1
# How it was run: as §1
# [21] = target: CaBem1-D1
# How it was run: as §1
# [22] = target: CaBzz1-D1
# How it was run: as §1
# [23] = target: CaBzz1-D2
# How it was run: as §1
# [24] = target: CaCyk3
# How it was run: as §1
# [25] = target: CaFus1
# How it was run: as §1
# [26] = target: CaHof1
# How it was run: as §1
# [27] = target: CaHse1
# How it was run: as §1
# [28] = target: CaLsb1
# How it was run: as §1
# [29] = target: CaLsb4
# How it was run: as §1
# [30] = target: CaMyo5
# How it was run: as §1
# [31] = target: CaNbp2
# How it was run: as §1
# [32] = target: CaRvs167
# How it was run: as §1
# [33] = target: CaRvs167-3
# How it was run: as §1
# [34] = target: CaSho1
# How it was run: as §1
# [35] = target: CaSla1-D1-D2
# How it was run: as §1
# [36] = target: CaSla1-D3
# How it was run: as §1
# [37] = target: ScAbp1
# How it was run: as §1
# [38] = target: ScBbc1
# How it was run: as §1
# [39] = target: ScBem1-D1
# How it was run: as §1
# [40] = target: ScBzz1-D1
# How it was run: as §1
# [41] = target: ScBzz1-D2
# How it was run: as §1
# [42] = target: ScCyk3
# How it was run: as §1
# [43] = target: ScFus1
# How it was run: as §1
# [44] = target: ScHof1
# How it was run: as §1
# [45] = target: ScHse1
# How it was run: as §1
# [46] = target: ScLsb1
# How it was run: as §1
# [47] = target: ScLsb2
# How it was run: as §1
# [48] = target: ScLsb3
# How it was run: as §1
# [49] = target: ScLsb4
# How it was run: as §1
# [50] = target: ScMyo3
# How it was run: as §1
# [51] = target: ScMyo5
# How it was run: as §1
# [52] = target: ScNbp2
# How it was run: as §1
# [53] = target: ScPex13
# How it was run: as §1
# [54] = target: ScRvs167
# How it was run: as §1
# [55] = target: ScSho1
# How it was run: as §1
# [56] = target: ScSla1-D1-D2
# How it was run: as §1
# [57] = target: ScSla1-D3
# How it was run: as §1
# [58] = target: SpAbp1-D1
# How it was run: as §1
# [59] = target: SpBbc1
# How it was run: as §1
# [60] = target: SpBzz1-D1
# How it was run: as §1
# [61] = target: SpBzz1-D2
# How it was run: as §1
# [62] = target: SpCyk3
# How it was run: as §1
# [63] = target: SpHof1
# How it was run: as §1
# [64] = target: SpHof1-2
# How it was run: as §1
# [65] = target: SpHof1-3
# How it was run: as §1
# [66] = target: SpHse1
# How it was run: as §1
# [67] = target: SpLsb1
# How it was run: as §1
# [68] = target: SpLsb4
# How it was run: as §1
# [69] = target: SpMyo1
# How it was run: as §1
# [70] = target: SpNbp2
# How it was run: as §1
# [71] = target: SpPex13
# How it was run: as §1
# [72] = target: SpRvs167
# How it was run: as §1
# [73] = target: SpSla1-D1-D2
# How it was run: as §1
# [74] = target: SpSla1-D3
# How it was run: as §1
binder,measurement,setting,value
VDFTLPPPPPPPGLD,SPOT peptide array binding signal intensity,[1],4
same,SPOT peptide array binding signal intensity,[2],≤ 0
same,SPOT peptide array binding signal intensity,[3],≤ 0
same,SPOT peptide array binding signal intensity,[4],≤ 0
same,SPOT peptide array binding signal intensity,[5],≤ 0
same,SPOT peptide array binding signal intensity,[6],≤ 0
same,SPOT peptide array binding signal intensity,[7],≤ 0
same,SPOT peptide array binding signal intensity,[8],27.8
same,SPOT peptide array binding signal intensity,[9],32
same,SPOT peptide array binding signal intensity,[10],1.5
same,SPOT peptide array binding signal intensity,[11],≤ 0
same,SPOT peptide array binding signal intensity,[12],1660
same,SPOT peptide array binding signal intensity,[13],≤ 0
same,SPOT peptide array binding signal intensity,[14],1.67
same,SPOT peptide array binding signal intensity,[15],≤ 0
same,SPOT peptide array binding signal intensity,[16],2
same,SPOT peptide array binding signal intensity,[17],0.5
same,SPOT peptide array binding signal intensity,[18],≤ 0
same,SPOT peptide array binding signal intensity,[19],9
same,SPOT peptide array binding signal intensity,[20],≤ 0
same,SPOT peptide array binding signal intensity,[21],≤ 0
same,SPOT peptide array binding signal intensity,[22],230
same,SPOT peptide array binding signal intensity,[23],≤ 0
same,SPOT peptide array binding signal intensity,[24],≤ 0
same,SPOT peptide array binding signal intensity,[25],≤ 0
same,SPOT peptide array binding signal intensity,[26],0.5
same,SPOT peptide array binding signal intensity,[27],≤ 0
same,SPOT peptide array binding signal intensity,[28],≤ 0
same,SPOT peptide array binding signal intensity,[29],≤ 0
same,SPOT peptide array binding signal intensity,[30],29
same,SPOT peptide array binding signal intensity,[31],≤ 0
same,SPOT peptide array binding signal intensity,[32],1
same,SPOT peptide array binding signal intensity,[33],0.25
same,SPOT peptide array binding signal intensity,[34],≤ 0
same,SPOT peptide array binding signal intensity,[35],≤ 0
same,SPOT peptide array binding signal intensity,[36],≤ 0
same,SPOT peptide array binding signal intensity,[37],≤ 0
same,SPOT peptide array binding signal intensity,[38],≤ 0
same,SPOT peptide array binding signal intensity,[39],≤ 0
same,SPOT peptide array binding signal intensity,[40],6
same,SPOT peptide array binding signal intensity,[41],≤ 0
same,SPOT peptide array binding signal intensity,[42],1
same,SPOT peptide array binding signal intensity,[43],≤ 0
same,SPOT peptide array binding signal intensity,[44],17.8
same,SPOT peptide array binding signal intensity,[45],≤ 0
same,SPOT peptide array binding signal intensity,[46],≤ 0
same,SPOT peptide array binding signal intensity,[47],1.5
same,SPOT peptide array binding signal intensity,[48],≤ 0
same,SPOT peptide array binding signal intensity,[49],≤ 0
same,SPOT peptide array binding signal intensity,[50],1810
same,SPOT peptide array binding signal intensity,[51],1800
same,SPOT peptide array binding signal intensity,[52],≤ 0
same,SPOT peptide array binding signal intensity,[53],4.75
same,SPOT peptide array binding signal intensity,[54],2.33
same,SPOT peptide array binding signal intensity,[55],≤ 0
same,SPOT peptide array binding signal intensity,[56],≤ 0
same,SPOT peptide array binding signal intensity,[57],≤ 0
same,SPOT peptide array binding signal intensity,[58],≤ 0
same,SPOT peptide array binding signal intensity,[59],0.5
same,SPOT peptide array binding signal intensity,[60],1630
same,SPOT peptide array binding signal intensity,[61],7
same,SPOT peptide array binding signal intensity,[62],1
same,SPOT peptide array binding signal intensity,[63],≤ 0
same,SPOT peptide array binding signal intensity,[64],0.75
same,SPOT peptide array binding signal intensity,[65],1.75
same,SPOT peptide array binding signal intensity,[66],11
same,SPOT peptide array binding signal intensity,[67],0.5
same,SPOT peptide array binding signal intensity,[68],≤ 0
same,SPOT peptide array binding signal intensity,[69],1110
same,SPOT peptide array binding signal intensity,[70],≤ 0
same,SPOT peptide array binding signal intensity,[71],≤ 0
same,SPOT peptide array binding signal intensity,[72],1
same,SPOT peptide array binding signal intensity,[73],≤ 0
same,SPOT peptide array binding signal intensity,[74],≤ 0
NLDRSKISLPDFDDE,SPOT peptide array binding signal intensity,[31],193
same,SPOT peptide array binding signal intensity,[32],1.33
same,SPOT peptide array binding signal intensity,[33],1.25
same,SPOT peptide array binding signal intensity,[34],74.5
same,SPOT peptide array binding signal intensity,[35],≤ 0
same,SPOT peptide array binding signal intensity,[36],≤ 0
same,SPOT peptide array binding signal intensity,[37],11
same,SPOT peptide array binding signal intensity,[38],1.5
same,SPOT peptide array binding signal intensity,[39],1
same,SPOT peptide array binding signal intensity,[40],39.5
same,SPOT peptide array binding signal intensity,[41],18
same,SPOT peptide array binding signal intensity,[42],16
same,SPOT peptide array binding signal intensity,[43],34
same,SPOT peptide array binding signal intensity,[44],2
same,SPOT peptide array binding signal intensity,[45],1260
same,SPOT peptide array binding signal intensity,[46],≤ 0
same,SPOT peptide array binding signal intensity,[47],≤ 0
same,SPOT peptide array binding signal intensity,[48],≤ 0
same,SPOT peptide array binding signal intensity,[49],3
same,SPOT peptide array binding signal intensity,[50],3.5
same,SPOT peptide array binding signal intensity,[51],4
same,SPOT peptide array binding signal intensity,[52],28
same,SPOT peptide array binding signal intensity,[53],≤ 0
same,SPOT peptide array binding signal intensity,[54],0.167
same,SPOT peptide array binding signal intensity,[55],87.5
same,SPOT peptide array binding signal intensity,[56],≤ 0
same,SPOT peptide array binding signal intensity,[57],1
same,SPOT peptide array binding signal intensity,[58],11
same,SPOT peptide array binding signal intensity,[59],≤ 0
same,SPOT peptide array binding signal intensity,[60],14.5
same,SPOT peptide array binding signal intensity,[61],≤ 0
same,SPOT peptide array binding signal intensity,[62],≤ 0
same,SPOT peptide array binding signal intensity,[63],11.5
same,SPOT peptide array binding signal intensity,[64],4
same,SPOT peptide array binding signal intensity,[65],70
same,SPOT peptide array binding signal intensity,[66],983
same,SPOT peptide array binding signal intensity,[67],≤ 0
same,SPOT peptide array binding signal intensity,[68],≤ 0
same,SPOT peptide array binding signal intensity,[69],9
same,SPOT peptide array binding signal intensity,[70],16
same,SPOT peptide array binding signal intensity,[71],≤ 0
same,SPOT peptide array binding signal intensity,[72],0.5
same,SPOT peptide array binding signal intensity,[73],≤ 0
same,SPOT peptide array binding signal intensity,[74],≤ 0
